Assay outcomes: PubChem, several laboratories
Rows were chosen to be rich in hits. Some 1.7% of all compounds tested hit in one or more screens of this group.
ABCB6 inh 2 – inhibitors of human ABC transporter ABCB6; K562-ABCB6 porphyrin accumulation, flow cytometry, 1 h; stronger effect = lower value; Q9NP58; actives 0.19% (n = 360,000); fluorescence ratio to DMSO, % at 10 µM; AID 602162;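 active = fluorescence ratio to DMSO below 75%, the collection mean minus 3 SD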;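 also: signal is porphyrin accumulated inside mitochondria; 100% equals median channel fluorescence of DMSO control wells; lower ratio means ABCB6 inhibition with less porphyrin fluorescence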
TLR4 MyD88 comp – inhibitors of human TLR4-MyD88 binding; inhibition, % at 8.4 µM; AID 861; HeLa CL3-4 TLR4/MyD88 BLA complementation, FRET ratio; actives 0.18% (n = 200,000); O00206+Q99836; in the data active = inhibition above about 25%;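 also: 0% = vehicle and 100% = reference inhibitor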
NOD2 RIPK2 PPI – inhibitors of human NOD2-RIPK2 interaction. O43353. CHO BLA complementation NOD2-RIPK2, CCF4 ratio. inhibition, % at 4.98 µM. actives 0.38% (n = 360,000); in the data active = inhibition above about 21%;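 also: 0% = vehicle only and 100% = reference blocker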
Myeloid diff 2 – compounds promoting myeloid differentiation; ER-HoxA9 myeloid progenitors, lysozyme-GFP differentiation, flow cytometry; calls only at 10 µM; actives 1% (n = 360,000);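 active = normalized GFP-positive differentiation at or above the plate's own cutoff, the solvent-only control mean plus 3 SD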;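 also: cells exposed to compound for four days before flow analysis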
TLR9-MyD88 block – TLR9-MyD88 interaction inhibition | inhibition, % at 4.98 µM | actives 0.21% (n = 340,000) | CHO BLA complementation TLR9-MyD88, CCF4 FRET ratio;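 active = inhibition above the mean over all tested compounds plus 3 SD, cut at about 21% in these data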;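 also: 0% = DMSO only wells and 100% = clavulanate BLA inhibitor control wells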
Myeloid diff – compounds promoting myeloid differentiation; shares compounds with Myeloid diff 2; ER-HoxA9 myeloid progenitors, GFP/Mac1 double-positive flow; calls only; actives 2% (n = 2,300);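 active = share of green or green-and-red cells above 9 and 9% in run 1 or 4 and 3% in run 2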
GFP autofluor – compound fluorescence in myeloid differentiation counter-screen; fluorescence response, % (test concentration not listed); actives 7.4% (n = 2,300); shares compounds with Myeloid diff 2; AID 651707; ER-HoxA9 myeloid progenitors, no estrogen, GFP autofluorescence flow cytometry; vehicle wells 0%, positive control 100%;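 active = over 5% cells positive for green fluorescent reporter, or over 2% positive for both it and APC stain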;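 also: range taken on the double positive population between DMSO and positive control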
* = called active by the depositor; i = inactive; ? = inconclusive; . = no result given; + = active, no number.

SMILES	ABCB6 inh 2	TLR4 MyD88 comp	NOD2 RIPK2 PPI	Myeloid diff 2	TLR9-MyD88 block	Myeloid diff	GFP autofluor
C=CCn1c(C)c(C(C)=O)c(N2CCN(c3ccccc3)CC2)nc1=S	204.0	8.7	-1.9	+	-1.9	i	2.5
CCOC(=O)Cn1nnc(-c2cccc(OC)c2)n1	105.0	-12.8	-3.1	i	-1.8	i	0.3
NC(=O)C1CCN(C(=O)c2ccco2)CC1	98.0	4.3	7.6	i	9.6	i	0.0
Cc1cc(=O)n2nc(N3CCCC(C(=O)NC4CCCCC4C)C3)sc2n1 (centres undefined)	101.0	.	-7.3	i	1.9	.	.
O=C(COc1coc(CN2CCCc3ccccc32)cc1=O)Nc1ccc([N+](=O)[O-])cc1	693.0	.	7.2	+	9.2	i	0.0
COCC(=O)N(C)C[C@H]1Oc2ncc(C#C[C@H](C)O)cc2C(=O)N([C@@H](C)CO)C[C@H]1C	102.0	.	5.8	+	-1.0	i	0.0
Cc1cc(Br)cn2c(Cc3cccc(Cl)c3)c(-c3ccco3)nc12	99.0	.	10.8	i	.	.	.
CCCCC(=O)N(C)c1c(CC)nc2c(OCC(=O)c3ccc(Cl)cc3Cl)cccn12	90.0	.	5.6	i	.	.	.
CC(=O)Nc1ccc(-c2ccnc3c2CC(C(=O)Nc2cccc(N(C)C)c2)O3)cc1 (centres undefined)	100.0	.	-15.0	+	.	i	0.0
CC(OC(=O)c1ccc2ncsc2c1)C(=O)Nc1cccc(Cl)c1 (centres undefined)	79.0	.	3.2	?	4.6	.	.
Cc1ccc(C(=O)NCC(=O)OC2CCCCC2=O)cc1C (centres undefined)	91.0	.	-3.4	i	-3.7	.	.
Cc1ccccc1N1C(=O)C(Cc2ccc(F)cc2)S/C1=C(\C#N)C(N)=O (centres undefined)	97.0	.	-0.4	i	.	i	4.9
Cc1ccc(NC(=O)c2ccc(=O)[nH]c2)cc1S(=O)(=O)N1CCCCC1	105.0	.	3.2	i	4.5	i	0.3
O=C(CNC(=O)c1ccc(Oc2ccccc2)cc1)OC1CCCCC1=O (centres undefined)	92.0	6.6	1.1	+	7.6	i	0.3
O=C(Nc1ccon1)Nc1cc(Cl)ccc1Cl	99.0	.	-1.0	i	0.0	.	.
Cc1ccc(C)c(NS(=O)(=O)c2ccc(-c3cnc(C4CC4)o3)cc2)c1	100.0	.	11.2	?	2.6	.	.
CC1CCC(NC(=O)CC(C)(C)Cc2nc3ccccc3c(=O)[nH]2)CC1 (centres undefined)	91.0	-14.2	2.7	i	-5.4	i	1.2
NC(=O)Nc1ccc(Oc2c(F)c(F)c(F)c(F)c2F)cc1	115.0	-6.3	-11.2	i	4.6	i	0.2
CC(=O)[C@H]1CC[C@H]2[C@@H]3CCC4=CC(=O)CC[C@]4(C)[C@H]3CC[C@]12C	101.0	1.9	-1.6	i	-3.5	.	.
CCCC(C(=O)NC1CCCC1)N(Cc1ccc(OC)cc1)C(=O)c1snc(C(N)=O)c1N (centres undefined)	100.0	.	11.7	i	3.8	.	.
Cc1cc(/C=C2\SC(=Nc3ccc(F)cc3)NC2=O)c(C)n1-c1ccc(S(N)(=O)=O)cc1	98.0	19.8	2.9	i	-8.1	i	8.0*
CCN1/C(=C\C=C2\C(=O)N(C)C(=S)N2C)Sc2ccccc21	122.0	1.1	-1.9	i	-0.5	i	0.4
Cc1csc(SCC(=O)c2c(N)n(CC(C)C)c(=O)n(C)c2=O)n1	97.0	4.1	-2.1	+	-2.4	i	51.4*
CCCOC(=O)c1c(NC(=O)CCCn2nc([N+](=O)[O-])c(Cl)c2C)sc(C(=O)OC)c1C	98.0	-5.7	-11.2	i	5.4	i	0.0
COc1cccc(NC(=O)CCS(=O)(=O)c2ccc3c(c2)oc(=O)n3C)c1	103.0	.	-8.4	i	4.3	.	.
SMILES	ABCB6 inh 2	TLR4 MyD88 comp	NOD2 RIPK2 PPI	Myeloid diff 2	TLR9-MyD88 block	Myeloid diff	GFP autofluor
Cc1ccc(Oc2ccc(-c3nc(N)nc(N)n3)cc2)cc1	80.0	-3.4	3.1	+	-0.4	i	0.0
Cn1nc(C(=O)NNC(=O)c2cccc(Cl)c2)c2ccccc2c1=O	99.0	.	-18.0	i	6.0	.	.
Cc1cccc(-[n+]2c(C)cc(C)c3c(=O)[nH]c(=O)[nH]c32)c1	100.0	6.5	-6.7	i	-9.6	.	.
O=S(=O)(NCc1ccccc1Br)c1cccs1	103.0	-5.3	-8.0	i	-6.3	i	0.0
CCCCNC(=O)c1onc(CSc2ccc(C(C)C)cc2)c1C(=O)O	95.0	-11.2	-4.8	i	-12.3	.	.
COc1cc(CNc2ccc3[nH]c(=O)[nH]c3c2)ccc1OCc1ccc(Cl)cc1	112.0	.	5.0	i	-7.1	i	0.3
C=C(C)[C@@H]1C2=CC(C(=O)OC)=C(C[C@H](C(=C)C)[C@H]3O[C@H]3C3=C[C@H]1OC3=O)O2	101.0	.	17.7	i	.	i	0.0
Cc1ccc2[nH]c(CCN(C)C)c(CN3CCOCC3)c2c1	98.0	.	0.3	i	-1.7	i	0.0
CCOc1ccccc1C(=O)Nn1c(C2CCC2)nc2ccccc2c1=O	94.0	-0.4	-2.1	+	-5.6	i	0.0
COc1cc(NC(=S)Nc2ccccn2)c(OC)cc1Cl	99.0	7.7	-1.3	i	4.3	i	0.3
COc1ccc2c(C)nc(Nc3nc(C)cc(C)n3)nc2c1	105.0	-9.8	1.5	i	3.0	i	34.8*
C#CC[N+]1(CC#Cc2ccccc2)CCOCC1	103.0	6.0	-3.1	i	-1.6	i	0.3
COCCCNC(=O)Cn1nnc(-c2ccc(NC(=O)c3ccc(F)cc3)cc2)n1	102.0	-2.2	-4.4	i	6.9	i	0.0
Cc1cccc(-n2c(C)cc(C=C3C(=O)c4ccccc4C3=O)c2C)c1	96.0	18.0	-0.1	i	3.9	i	0.0
CCCCN(C(=O)C1CCN(C(=O)c2ccccc2C)CC1)c1c(N)n(CCC)c(=O)[nH]c1=O	99.0	.	-16.7	i	1.4	.	.
C[C@H](O)[C@@H]1CN2CCc3c([nH]c4ccccc34)[C@@H]2C[C@@H]1N(C)C(=O)Nc1cccc2ccccc12	101.0	.	-1.5	i	.	i	0.4
CCOC(=O)Cc1csc(NC(=O)c2sc3nc4cc(C)ccc4cc3c2N)n1	154.0	13.4	-3.0	i	3.0	i	1.3
Nc1nnc(SCC(=O)c2ccccc2)s1	99.0	-6.8	-0.1	i	0.1	.	.
O=C(CNC(=O)c1ccc(Br)o1)Nc1ccc(N2CCCCCC2)cc1	105.0	.	-6.7	+	-6.0	i	0.0
O=c1oc(-c2ccccc2)nc2c1cnn2-c1ccccc1	104.0	-1.7	-7.7	i	-13.0	.	.
Cc1ccc(-c2c[n+](CC(=O)Nc3cc(=O)n(C)c(=O)n3C)c3n2CCC3)cc1	101.0	-17.8	-14.6	i	14.0	.	.
